Only some compounds are listed: those with a hit (about 3.2% of all), similar ones and a draw of the others.
VACV Venus inh – qHTS for Stage-Specific Inhibitors of Vaccinia Orthopoxvirus: Venus Reporter Primary qHTS. Vaccinia virus Venus reporter expression, fluorescence. Potency, µM (top dose mostly 36.5 µM), usual class: inhibitors. actives 0.46% (n = 330,000). AID 720580, 2013; calls by dose curve; tested in A549 cells; further: nearly all actives have a fitted effect of over 30% in size
Marburg entry inh – qHTS for inhibitors of binding or entry into cells for Marburg Virus. Marburg virus pseudotyped entry inhibition, cell reporter. Potency, µM (highest dose often 37.8 µM), actives largely listed as inhibitors. actives 1.8% (n = 300,000); calls by dose curve; tested in HEK293 cells
FMDV inh – High Throughput Screening for Foot and Mouth Disease Virus Antivirals; FMDV antiviral cell-based qHTS; Potency, µM (series often up to 57.9 µM), actives largely listed as inhibitors; actives 1.2% (n = 410,000); calls by dose curve; tested in HEK293T cells; further: read-out not given here; nearly all actives have a fitted effect of over 45% in size
Vaccinia mCherry – qHTS for Stage-Specific Inhibitors of Vaccinia Orthopoxvirus: mCherry Reporter Primary qHTS; Vaccinia virus mCherry reporter infection, fluorescence; Potency, µM (highest dose often 36.5 µM), hits mostly inhibitors; actives 0.63% (n = 310,000); AID 720579, 2013; calls by dose curve; tested in A549 cells; further: nearly all actives have a fitted effect of over 35% in size
Lassa entry inh – qHTS for Inhibitors of binding or entry into cells for Lassa Virus; Lassa virus pseudotype entry inhibition, cell reporter; actives 1.2% (n = 300,000); AID 540256, 2011; Potency, µM (series often up to 37.9 µM), usual class: inhibitors; calls by dose curve; tested in HEK293 cells; further: nearly all actives have a fitted effect of over 50% in size
Hits are given with their value; 0 = inactive; ? = inconclusive; - = not tested or not shown; [ ] = remark or other dose.

SMILES	VACV Venus inh	Marburg entry inh	FMDV inh	Vaccinia mCherry	Lassa entry inh
CCS(=O)(=O)c1ccc(N=Nc2ccc(O)c3ncccc23)c(OC)c1	?	?	?	7.94µM	?
CCOC(=O)c1c(C)[nH]c(C(=O)COC(=O)/C=C/c2ccc(OCC#N)c(OC)c2)c1C	-	-	0	-	-
CCCC(c1nnnn1Cc1ccccc1)N1CCN(c2ccccc2OC)CC1 (stereo not given)	0	0	?	-	0
C[C@@H]1CC[C@H]2C(=O)O[C@H](CN=[N+]=[N-])CN2[C@@H]1c1ccc(Br)cc1	-	0	-	-	-
COC(=O)C1=C(C(=O)OC)[C@@H]2N(Cc3ccccc3)c3ccccc3[C@@]23C[C@@H](C(=O)OC)N(C(=O)Nc2ccccc2F)C3=N1	-	0	-	-	-
COC(=O)[C@@H]1CCCN1C(=O)c1cc(NC(=O)c2ccccc2)cc2ncn(C3CCCC3)c12	0	-	0	0	-
CC(=O)c1ccc(F)c(-c2cc(C)cc3c2OC(CNC(=O)Cc2ccc4c(c2)OCO4)C3)c1 (stereo not given)	0	-	0	0	-
C=C(C)C1CC23C(=O)[C@]4(C(=O)c5ccccc5)C[C@@]5(C)CCC(CC2C1(C)C)(C4=O)[C@@]35OC (stereo not given in full)	-	0	-	-	-
O=C(N/N=C/c1cc(Br)ccc1O)c1cccc(N2CCCC2=O)c1	?	23µM	0	7.9µM	?
Cc1ccc(C)c(NC(=O)CN(C)C(=O)c2ccc3[nH]c4c(c3c2)CC(C)CC4)c1 (stereo not given)	?	0	0	?	0.562µM
Cc1ccc2oc(/N=C(\N)NC(=O)C(C)(C)C)nc2c1	0	?	35µM	0	?
CCCCCc1cc(=O)oc2c(C(CCN3CCCCC3)c3cc(OC)c(OC)c(OC)c3)c(OC)cc(OC)c12 (stereo not given)	16µM	-	?	?	-
C#CCCCON=C1C[C@@H](O)[C@H](O)[C@H]2[C@@H]3C(=O)N(C[C@@H]4CCCO4)C(=O)[C@@H]3CC[C@@H]12	-	0	-	-	-
CCN1C(=O)c2cccc3c(NC(=O)c4cccc(N5C(=O)CCC5=O)c4)ccc1c23	0	?	?	0	0
O=C(/C=C/c1ccc(OCCCF)cc1)Nc1ccnc(-c2ccncc2)n1	0	?	22µM	0	0
O=C(NCCn1cc(SCc2ccc(F)cc2)c2ccccc21)c1ccccc1F	0	?	28µM	?	0
O=C(Nc1ccc(N2CCCCC2)cc1)c1ccc(F)cc1	0	11µM	0	0	?
CCCCNc1c(-c2ccc(OC)c(SC3CCCCC3)c2)nc2ccc(C)cn12	11µM	-	22µM	10µM	-
Cc1sc2ncnc(N3CCC(C(=O)NNC(=O)COc4ccccc4Cl)CC3)c2c1C	0	?	35.5µM	?	0
CS(=O)(=O)Nc1cccc(-c2cc(NC=O)c3ncc(-c4ccc(F)c(Cl)c4)n3c2)c1	?	-	0	?	-
CCN(Cc1ccc(O)cc1)CC1CCCN(CCc2cccc(F)c2)C1 (stereo not given)	-	-	0	-	-
CCc1ccc2c(CN3CCN(Cc4ccccc4)CC3)cc(=O)oc2c1	0	0	0	0	0
Cc1ccc(NC(=O)c2ccc(C)c(S(=O)(=O)N3CCCCCC3)c2)cc1	0	-	0	0	?
Cc1ccc(/C=C2\Oc3cc(OC(=O)N4CCOCC4)ccc3C2=O)cc1	0	0	0	0	0
O=[N+]([O-])c1ccc(/C=N/N=C/c2ccc([N+](=O)[O-])o2)o1	0	?	?	0	?
SMILES	VACV Venus inh	Marburg entry inh	FMDV inh	Vaccinia mCherry	Lassa entry inh
CNCCC=C1c2ccccc2C=Cc2ccccc21	0	-	0	0	-
CCOC(=O)C1=C(C)NC(=S)NC1/C=C/c1ccccc1 (stereo not given)	0	?	?	0	0
COc1ccc(/C=N/NC(=O)c2cccc([N+](=O)[O-])c2)cc1O	0	?	0	0	0
CC1CN(S(=O)(=O)c2ccc(C(=O)Nc3nnc(-c4ccc5c(c4)CCCC5)o3)cc2)CC(C)O1 (stereo not given)	?	0	0	8.91µM	-
c1cc2c(cc1C1=NNC(=NC3CC3)SC1)OCCO2	-	0.33µM	?	-	0.29µM
CCCCC(=O)N(C)c1c(CC)nc2c(OCC(=O)N(C)C)cccn12	0	-	0	0	-
CSCCC(NS(=O)(=O)c1ccc2c(c1)oc(=O)n2C)C(=O)NCc1ccc(F)cc1 (stereo not given)	0	?	0	0	0
CN1CCO/C1=C(\C(Cl)=C(Cl)Cl)[N+](=O)[O-]	0	0	0	0	0
COc1ccc(O[C@H]2C=C[C@@H](c3ccccc3)O[C@@H]2CO/N=C2/[C@H]3CCn4c(=O)n(-c5ccccc5)c(=O)n4[C@H]3[C@H](O)[C@@H]3O[C@H]23)cc1	-	0	-	-	-
OC(CN1C2=NCCN2c2ccccc21)c1ccc2c(c1)OCO2 (stereo not given)	11.2µM	?	0	0[1.46 µM]	?
COc1cccc(-c2nnc(NC(=O)c3ccc4ncsc4c3)o2)c1	0	10µM	0	0	0
Cc1ncc([N+](=O)[O-])n1CC(=O)N/N=C/c1ccccc1F	0	-	0	0	-
CCN1/C(=C/c2sc(-c3ccccc3C)c[n+]2C)Sc2ccccc21	?	?	11.2µM	?	?
COc1ccc(N2C(=O)CCSC23C(=O)N(Cc2ccc(F)cc2)c2ccccc23)cc1Cl (stereo not given)	?	-	0	?	?
O=C(Nc1ccc2c(c1)OCCO2)c1ccc(Cl)cc1Cl	0	?	0	0	?
c1ccc(CN2CCC(Nc3nc(-c4cccs4)nc4ccccc34)CC2)cc1	-	12µM	?	-	?
COc1cccc(NC(=O)C(=O)NCC(c2cccnc2)N2CCN(c3ccccc3)CC2)c1 (stereo not given)	0	-	0	0	11µM
CN(/N=C/c1ccc(O)cc1O)c1nc(-c2ccccc2)cc(-c2ccccc2)n1	20µM	?	0	?	0
Cc1cccc(-c2cc(C(=O)Nc3sc(C)c(C)c3C(N)=O)c3ccccc3n2)c1	0	?	0	0	0
CC(C)CNC(=S)NC1CC2CCC(C1)N2Cc1ccccc1 (stereo not given)	0	0.651µM	-	0	0
C/C(=N/NC(=O)CNC(=O)C(c1ccccc1)c1ccccc1)c1ccco1	0	0	0	0	0
COc1ccc(Cl)cc1C(=O)O/N=C(\N)c1ccccn1	-	-	0	-	-
COc1ccc(CCN2C(=O)c3cccc4cccc(c34)C2=O)cc1OC	0	0	0	0	0
O=C(Nc1nnc(C(F)(F)F)s1)c1ccc(Br)s1	?	?	0	10µM	?
C=C1C=C(C)n2ncc(C(=O)Nc3ccc(C)cn3)c2N1	0	-	-	0	-
SMILES	VACV Venus inh	Marburg entry inh	FMDV inh	Vaccinia mCherry	Lassa entry inh
CCOc1ccccc1C(=O)NC1CCN(Cc2ccccc2)CC1	0	0	0	0	0
CCOc1ccc(OCC)c(NC(=O)c2nnn(CC(=O)Nc3cc(Cl)ccc3OC)c2N)c1	0	0	0	0	0
COc1ccc(CN2CC[C@H]3C=CC[C@@H](C(=O)NC4CCCCC4)[C@H]3C2=O)cc1OC	0	-	-	0	-
Cn1c(=O)c2c(nc(-c3ccc(N(CCCl)CCCl)cc3)n2C)n(C)c1=O	0	?	32µM	?	?
CCN1/C(=C/C=C/c2sc3ccccc3[n+]2CC)Sc2ccccc21	0	-	14.1µM	0	-
Cc1ccc(C(NC(=O)NC(C)c2ccccc2)C(Cl)(Cl)Cl)cc1F (stereo not given)	?	?	?	22.4µM	?
Cc1ccc(S(=O)(=O)N2CCC(=O)N(C(COCc3cccc(C(F)(F)F)c3)C(C)C)CC2)cc1 (stereo not given)	?	13µM	?	?	?

Screening data deposited in PubChem by National Center for Advancing Translational Sciences (NCATS).
